# Bioassay records as filed in PubChem BioAssay.
# ugtP null kill – growth inhibition of S. aureus ugtP deletion strain | S. aureus RN4220 ugtP deletion, OD600 growth, 16 h | growth inhibition, % (concentration not given with the values) | hit rate 0.54% among 330,000 | AID 1259309; in the data active = growth inhibition above about 68%;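 note: plate controls were untreated wells for no effect and antibiotic for full effect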
# TcdB GH inh – inhibitors of Clostridioides difficile toxin B glycohydrolase; TcdB glycohydrolase enzymatic assay, plate reader; inhibition, % at 9.99 µM; hit rate 0.24% among 350,000; in the data active = inhibition above about 10%
# Sa RN4220 lethal – kills Staphylococcus aureus RN4220. S. aureus RN4220 growth, OD600, 16 h. hit rate 0.33% among 330,000. inhibition, % (no concentration beside the values). AID 1259311; in the data active = inhibition above about 85%;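 note: plate controls were untreated cells for no effect and reference antibiotic for full effect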
# Vc quorum ag-1 – quorum light induction in luxS cqsA deficient V. cholerae; V. cholerae BH1578 lux reporter, luminescence, 6 h; activation, % at 18.7 µM; hit rate 0.16% among 350,000; in the data active = activation mostly above about 9.7%, no sharp cut-off
# Vc quorum ag-2 – induces V. cholerae light production without autoinducers; AID 602243; activation, % at 50 µM; shares compounds with Vc quorum ag-1; V. cholerae BH1578 lux reporter, luminescence, 6 h; 620 tested, under 10 active; call rule not given here
# HeLa tox – kills HeLa cells within 24 hours; shares compounds with Vc quorum ag-1; HeLa viability, CellTiter-Glo ATP luminescence; activity change, negative = cytotoxicity, % at 35 µM; 25 tested, under 10 active; AID 624140;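 active = signal drop with fitted half-maximal concentration at or below twice the highest valid dose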
# * marks the source's active call; other numbers are inactive results; i = inactive; nt = no result shown; + = active, no number. Shown are actives, neighbours in structure and some others; about 0.67% of the full set was active somewhere.
SMILES,ugtP null kill,TcdB GH inh,Sa RN4220 lethal,Vc quorum ag-1,Vc quorum ag-2,others
COc1ccc(C2C3C(=O)N(C(C)(C)C)C(=O)C3[C@]3(C)C(=O)N(c4cccc(F)c4)C(=O)N23)cc1 (stereo not given in full),6,nt,6,nt,nt,
CC1CCc2nn(CC(=O)NC3CCCC3)cc2C1 (stereo not given),9,1,0,+,i,
C=CCC(CC(=O)N(CCO)Cc1ccccc1)C(=O)NCC(OC(=O)C(CC=C)CC(=O)OC(C)(C)C)c1ccccc1 (stereo not given),11,nt,-1,nt,nt,
COc1ccccc1-c1ccc(Nc2ccc(C(=O)N3CCOCC3)cc2)nn1,7,nt,-3,-1,nt,
CCOC(=O)C1=C(c2ccccc2)N=c2sc(=Cc3cccc(O)c3)c(=O)n2C1c1cccs1 (stereo not given),15,nt,-10,nt,nt,
COc1cc(/C=N/Nc2ncc(C(F)(F)F)cc2Cl)cc(OC)c1O,nt,nt,nt,0,nt,
CCOC(=O)c1cnc2nc(C(F)(F)F)[nH]n2c1=O,-3,nt,6,17*,0,
CSc1ccc(/C=C/C(=O)OCC(=O)N2CCN(S(=O)(=O)c3ccc(C)cc3C)CC2)cc1,5,0,4,i,nt,
Cc1ccc(/C=C/C(=O)OCC(=O)NCCc2ccc(S(N)(=O)=O)cc2)o1,-2,1,-1,26*,7,
Cc1cccc(NC(=O)CS(=O)(=O)c2cn(C)c3ccccc23)c1C,-6,nt,0,17*,0,
CC(=O)c1ccc(O)c(CC=C(C)C)c1,5,0,7,-1,nt,
COc1ccc(C2CC(=O)C=C(c3cc(F)ccc3F)C2)cc1OC (stereo not given),-2,nt,6,nt,nt,
Cc1ccc(C)c(N2CCN(C(c3ccc(N(C)C)cc3)c3nnnn3C(C)(C)C)CC2)c1 (stereo not given),6,nt,3,38*,0,
Cc1ccccc1C(=O)NC(=S)Nc1ccc(N2CCOCC2)cc1,4,0,38,0,nt,
CC(C)(Cc1ccccc1)[N+]([O-])=Cc1ccc(C(F)(F)F)cc1,-9,nt,-1,nt,nt,
Cc1ccc(NC(=O)c2cc([N+](=O)[O-])ccc2N2CCCC2)cc1,0,2,5,i,nt,
CCn1nc(NC(=O)c2ccco2)c2cc3ccccc3nc21,-28,nt,6,40*,216,
COc1ccccc1NC(=O)CN1CCN(C(=O)C2CCCO2)CC1 (stereo not given),0,2,2,22,6,
C=CCn1c(-c2cc(OC)cc(OC)c2)n[nH]c1=S,0,nt,-1,22*,0,
CNC(=O)C[C@H]1CC[C@H]2[C@H](COc3ccc(NC(=O)c4cccc(OC)c4)cc3C(=O)N2C)O1,nt,-5,nt,nt,nt,
O=C1NCC(c2ccccc2)N(CCc2cc(C(F)(F)F)cc(C(F)(F)F)c2)C1=O (stereo not given),0,nt,3,nt,nt,
CC=CC(=O)OCC(=O)Nc1ccc(C)c(S(=O)(=O)N(C)C)c1,-4,nt,1,nt,nt,
CC(C)CNC(=O)c1c2c(nc3ccccc13)-c1ccccc1CC2,9,nt,1,17*,0,
Cc1ccc(SCc2nc(-c3cccnc3)no2)cc1,-6,nt,6,21*,0,
COC(=O)C1=C(c2ccc(S(C)(=O)=O)cc2)CC2CCC1N2C(=O)NCCCOC(C)C (stereo not given),1,nt,0,nt,nt,
SMILES,ugtP null kill,TcdB GH inh,Sa RN4220 lethal,Vc quorum ag-1,Vc quorum ag-2,others
COc1ccc(C(=O)NNC(=O)c2cc(C)nc3ccccc23)cc1,-8,-2,3,-2,nt,
COc1ccc(C)c2sc(N3CCCC3)nc12,-2,nt,5,28*,1,
CCOC(=O)c1ccccc1NC(=O)COC(=O)C1=COCCO1,1,nt,-12,12,-1,
Cc1nn(-c2cccc(Cl)c2)c(Cl)c1C=NNC(=O)c1cccs1,-16,nt,3,nt,nt,
CCOc1ccc(Oc2ccc(NS(=O)(=O)c3cc(C(=O)O)ccc3Cl)cc2)cc1,1,-12,0,0,nt,
Nc1nnc(-c2ccc(Cl)cc2Cl)s1,-2,0,4,470*,69,
CCOc1ccc(S(=O)(=O)Nc2ccc(C(=O)NCC(c3ccco3)N3CCCCC3)cc2)cc1 (stereo not given),9,1,1,14,0,
O=S(=O)(Nc1ccc(-c2csc(-c3ccccc3)n2)cc1)c1ccc(F)cc1,-9,nt,5,25*,0,
O=[N+]([O-])c1ccc(NCCN2CCOCC2)c([N+](=O)[O-])c1,0,1,2,33*,1,
O=C(O)c1cccc(NC(=S)NC(NC(=O)c2cccc([N+](=O)[O-])c2)C(Cl)(Cl)Cl)c1 (stereo not given),0,-1,5,0,nt,
Cc1ccc(N(CC(N)=O)C2SC(=O)N(C)C2=O)cc1 (stereo not given),-1,nt,3,i,nt,
O=S(=O)(Nc1ccc(-c2ccc3nncn3n2)cc1)c1ccc(Cl)s1,5,2,10,160*,0,
COC(=O)NN=Cc1cc(N=Nc2ccccc2)ccc1O,7,nt,4,nt,nt,
COc1ccc(NC(=O)C(=O)NN=C(C)CC(=O)Nc2cc(C)ccn2)c(OC)c1,-1,nt,1,nt,nt,
COC(=O)/C=C1/S/C(=N/N=Cc2ccco2)NC1=O,-4,nt,1,nt,nt,
Cc1ccc(S(=O)(=O)NCc2cccnc2)cc1C(=O)NC1CCCCC1,-1,2,-1,14,0,
COc1ccc(CCNC(=O)C(=O)NCC2CCCN2S(=O)(=O)c2ccc(OC)cc2)cc1 (stereo not given),7,0,6,29*,0,
CCc1ccc(NS(=O)(=O)c2cccs2)cc1,12,3,9,21*,1,
COc1cc(C(=O)Nc2ccc(NC(=O)C(C)C)nc2)cc(OC)c1OC,6,nt,-3,6.7*,0,
FC(F)Oc1ccccc1NC(=S)NCc1ccco1,6,nt,6,12,0,
CC(=O)Nc1ccc(NC(=O)c2ccccc2C)cc1,6,1,1,257*,0,
CC(=O)Nc1nc(-c2ccc([N+](=O)[O-])cc2)cs1,7,3,3,0,nt,
O=C(NCc1ccccn1)C(C(=O)c1ccc(F)cc1)n1ccccc1=O (stereo not given),4,nt,5,12,0,
Cc1cccc(C)c1NC(=S)Nc1ccc(Cl)c(Cl)c1,-12,2,19,0,nt,
Cc1cccc(C(=O)NCC(c2cccs2)N2CCOCC2)c1 (stereo not given),3,3,6,14,0,
SMILES,ugtP null kill,TcdB GH inh,Sa RN4220 lethal,Vc quorum ag-1,Vc quorum ag-2,others
CC1CN(C(C)CO)C(=O)c2cccc(N(C)C)c2OC1CN(C)C(=O)Nc1ccc(C(F)(F)F)cc1 (stereo not given),-1,nt,1,nt,nt,
CC(Cc1ccccc1)=NNC(=O)CNC(=O)Cc1ccc(Cl)cc1,5,nt,0,nt,nt,
O=C(NCCN1CCOCC1)c1ccc([N+](=O)[O-])cc1[N+](=O)[O-],-2,nt,-1,i,nt,
FC(F)(F)c1cccc(Cn2c3[n+](c4ccc(C(F)(F)F)cc42)CCCCC3)c1,2,2,6,0,nt,
CCn1nnnc1NCc1ccc(SC)cc1,14,3,4,nt,i,
O=C(NCCN1CCOCC1)c1cccc(NS(=O)(=O)c2ccc(Br)cc2)c1,3,-1,1,23*,14,
O=C(Oc1c(Cl)cc(Cl)c2cccnc12)c1cccs1,66,nt,72,-6,nt,
O=C(NCc1ccco1)C1CCCN1S(=O)(=O)c1ccc2ccccc2c1 (stereo not given),0,2,3,14,0,
